Source: PubChem BioAssay (NCATS)
Records with an inconclusive call do not appear. Values without a mark were called inactive. The source made the active and inactive calls. Calls follow the shape of the dose curve; as a rule, active = well fitted inhibition curve with a large enough effect; inconclusive = small, poorly fitted or top-dose-only effect; inactive = no such curve, though single readings can be large or run the other way.

biological target: Tumor susceptibility gene 101 protein (Homo sapiens) (UniProt Q99816); test: qHTS Assay for Iinhibitors of HIV-1 Budding by Blocking the Interaction of PTAP/TSG101: Hit Validation (AID 651600); conditions: PTAP peptide/TSG101 UEV interaction, biochemical assay; series mostly up to 57.5 µM; activity change, negative = inhibition: at the top concentration; also: nearly all actives have a fitted effect of over 70% in size
Outline: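 Fluorescence polarization binding assay: Tsg101 binding domain (10 uM final) pre-dispensed with compounds, then FITC-labeled PTAP-motif peptide (50 nM final) added; 20 min at r.t. in HEPES pH 7.5 buffer with NaCl, Tween 20, EDTA, TCEP.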
% is scaled to controls: 0 for no effect and ±100 for the full control effect; potency is read from the fitted curve at half-maximal effect.

Chain of Tumor susceptibility gene 101 protein (Homo sapiens) (Q99816 whole entry, looked up, the tested form may be a part): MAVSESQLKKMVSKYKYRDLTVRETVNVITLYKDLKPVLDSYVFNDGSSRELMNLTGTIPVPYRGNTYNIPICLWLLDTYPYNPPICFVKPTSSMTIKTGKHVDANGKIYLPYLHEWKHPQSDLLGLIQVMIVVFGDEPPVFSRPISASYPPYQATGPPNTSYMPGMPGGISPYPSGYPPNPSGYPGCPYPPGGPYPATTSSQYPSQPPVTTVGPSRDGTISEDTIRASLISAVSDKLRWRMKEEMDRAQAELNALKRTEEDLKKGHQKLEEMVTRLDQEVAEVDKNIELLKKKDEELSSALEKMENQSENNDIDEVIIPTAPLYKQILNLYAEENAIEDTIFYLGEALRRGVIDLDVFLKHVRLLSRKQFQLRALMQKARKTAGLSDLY

Point of comparison: N#Cc1c(SCC(=O)Nc2nc3ccc(Br)cc3s2)sc2c(O)cc(=O)[nH]c12, “activity change, negative = inhibition” value -21.8%. Against it:
- c1ccc2c(c1)CCCN2Cc1nnnn1CC1CCCO1 (stereo not given) — lower, -24.7%
- Cc1ccc(C2C=C(c3ccccc3)Nc3nc(NS(C)(=O)=O)nn32)cc1 (stereo not given) — higher, 2.68%
- O=C(O)c1ccc(-n2c(-c3ccc(Br)cc3)n[nH]c2=S)cc1 — lower, -23.7%
- Cc1ccc(-c2nc(C=Nc3ccc(O)cc3)c(O)o2)cc1 — lower, -25.6%
- COc1ccc2oc3ccccc3c(=O)c2c1 — higher, -2.86%
- O=[N+]([O-])c1ccc(-c2cn3nc(-c4ccccc4)c(-c4ccccc4)nc3n2)cc1 — higher, -4.2%
- CC(C)(C)OC(=O)NC(Cc1ccccc1)C(=O)N1CCC(C(=O)NCC(=O)Nc2ccc(F)cc2)CC1 (stereo not given) — higher, 0.595%
- Cc1ccc(Nc2ccc([N+](=O)[O-])ccc2=O)cc1 — higher, -10.1%
- O=C(NCc1cccc(F)c1)c1cccc2c1C(=O)c1ccc(N3CCCC3)cc1S2(=O)=O — higher, -8.13%
- CCOC(=O)C1Nc2ccccc2C2C(O)C(O)CC12 (stereo not given) — higher, -18.1%
- Cc1cccc(CCNC(=O)c2sc3nc4n(c(=O)c3c2C)CCCC4)c1 — higher, 3.66%
- O=[N+]([O-])c1ccc(-c2ccc(/C=N/Nc3nc(N4CCCC4)nc(N4CCCC4)n3)o2)cc1 — higher, 7.22%
- CC(=O)c1cccc(-n2nnnc2SCC(=O)Nc2cc(C)on2)c1 — higher, 11.4%
- COc1ccc(OC)c(S(=O)(=O)Nc2cc3c(cc2C)n(C)c(=O)c(=O)n3C)c1 — higher, -17.1%
- CCCCC(=O)NC1=NC(=O)C(C)(C)S1 — higher, 0.827%
- CN1CC=C2C(C#N)=C(N)C(C#N)(C#N)[C@H](c3ccoc3)[C@H]2C1 — lower, -29.3%
- COc1ccc(OC)c(NC(=O)CCN2CC(C)CC(C)C2)c1 (stereo not given) — higher, 5.24%
- COc1ccccc1NC(=O)C(C)OC(=O)C1CC(=O)N(c2ccc3c(c2)OCCO3)C1 (stereo not given) — higher, 1.1%
- Cc1c(C(=O)Nc2cccc(C(F)(F)F)c2)sc2nc3n(c(=O)c12)CCCC3 — higher, 6.36%
- Cc1ccc(C(=O)Nc2ccc(C(=O)O)cc2)cc1S(=O)(=O)NCc1ccccc1 — higher, 1.48%
- C1=C(c2ccc(-c3ccccc3)cc2)Nc2ncnn2C1c1ccco1 (stereo not given) — higher, -0.79%
- ClCc1nc2ccccc2n1Cc1ccccc1 — higher, -12.9%
- O=c1[nH]nc(-c2ccc(F)cc2)cc1Cc1ccc(F)cc1 — higher, 4.58%
- CCN(CC)C(=O)[C@H]1CC(CC(=O)NCc2cccc(C(F)(F)F)c2)C(=O)N2CCc3c([nH]c4ccc(OC)cc34)[C@]12C (stereo not given in full) — higher, -1.5%
- Cc1cc(Nc2cccc(Cl)c2C)n2ncnc2n1 — higher, 2.07%
- COc1ccc(C(=O)c2sc3nc(C)cc(-c4cccs4)c3c2N)cc1 — lower, -24.1%
- CN1c2ccc(C=O)c3c(C=O)ccc(c23)N(C)C1(C)C — higher, 10.5%
- Nc1c(C(=O)O)sc2nc(-c3ccccc3)cc(-c3ccc(Cl)cc3)c12 — higher, 4.22%
- CCOc1ccc(S(=O)(=O)N2CCc3cc(OC)c(OC)cc3C2)cc1 — higher, 0.964%

With CCCCNc1c2c3c(cccc3n(C)c1=O)C(=O)c1ccccc1-2 the Potency was 5.8 µM (active).
With CCN(CC)c1ccc(/C=C(\C#N)C(=O)NCc2ccccc2)cc1 the Potency was 14.6 µM (active).
In the case of Cc1oc2cc(O)ccc2c(=O)c1-c1nncn1-c1ccccc1, the Potency is reported as 20.6 µM (active).
With COc1ccc(CCn2c(=N)c(S(=O)(=O)c3ccc(Cl)cc3)cc3c(=O)n4ccccc4nc32)cc1 the Potency was 6.51 µM (active).
For CC(C)c1nnc(N2C(=O)C(O)=C(C(=O)c3cccs3)C2c2ccccc2)s1 (stereo not given), the Potency was 8.19 µM (active).
With Cc1cc[n+](-c2[nH]c(=O)sc2/C=N/NC([S-])=Nc2ccccc2)cc1 the Potency was 18.3 µM (active).
O=C(OCCN1C(=O)c2cccc3c(N4CCOCC4)ccc(c23)C1=O)c1ccc(Cl)cc1 was tested, and the Potency was 18.3 µM (active).
In the case of CCC(=O)Oc1ccc2c(c1)O/C(=C\c1ccco1)C2=O, the Potency is reported as 16.3 µM (active).
CCN(CC)S(=O)(=O)c1ccc(C(=O)OCCN2C(=O)c3cccc4c(N5CCOCC5)ccc(c34)C2=O)cc1 was tested, and the Potency was 4.11 µM (active).
In the case of CCN(c1ccc(N=Cc2c(O)n(Cc3ccc(OC)cc3)c(=O)c3ccccc23)cc1)C(C)C, the Potency is reported as 25.9 µM (active).
